A number with no mark means an inactive call. Results filed as inconclusive are left out. Activity calls are given as the source filed them. The call rests on the fitted dose curve; in most records, active means well fitted curve in the direction sought with a large enough effect in the repeat runs; inconclusive means weak or mixed curves; inactive means no such curve, though single readings can be large; an effect the other way counts as inactive or inconclusive.

A short description of experiment [1]: Human pregnane X receptor (PXR) small molecule agonists, qHTS cell viability counter screen (AID 1346977). Further: nearly all actives have a fitted effect of over 50% in size. In a few lines: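 Viability counter screen: CellTiter-Fluor signal in PXR-Luc HepG2 cells, 24hr compound exposure, 37C, 5% CO2.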
(Quantitative high-throughput screening tests each substance at several concentrations.)

Experiment [2] is described as follows: Caspase-3/7 induction in CHO-K1 cells by small molecules, qHTS cell viability counter screen (AID 1346979). Further: nearly all actives have a fitted effect of over 35% in size. In outline:
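Viability readout by fluorescence (CellTiter-Fluor) on wild-type CHO-K1 cells exposed for 16hr at 37C and 5% CO2 to compounds delivered in DMSO; reagent incubated 1hr before reading.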

Experiment [3] in a line: Caspase-3/7 induction in CHO-K1 cells by small molecules, qHTS assay (AID 1346980). Further: nearly all actives have a fitted effect of over 15% in size. In a few lines: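 Wild-type CHO-K1 cells exposed to compounds for 17hr at 37 C, 5% CO2. Caspase-3/7 activity then measured by Caspase-Glo 3/7 luminescence after 30min at room temperature.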
Experiment [4] can be described thus: Caspase-3/7 induction in HepG2 cells by small molecules, qHTS cell viability counter screen (AID 1346981). Further: series mostly up to about 92 µM; nearly all actives have a fitted effect of over 30% in size. In outline:
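Counter screen for cytotoxicity: HepG2 exposed 16 hr to compounds, then CellTiter-Fluor viability signal (fluorescence, 1 hr reagent incubation).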

Experiment [5] addresses Nuclear receptor subfamily 1 group I member 2 (Homo sapiens) (UniProt O75469). Kind of experiment: Human pregnane X receptor (PXR) small molecule agonists, qHTS assay (AID 1346982). Further: nearly all actives have a fitted effect of over 35% in size. Further: potency means the concentration at half of the fitted maximal effect. In a few lines: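 Luminescence (ONE-Glo, 30 min RT) after 24 hr compound exposure of PXR-Luc HepG2 cells; cells rested 5 hr post-plating in 5% charcoal-stripped FBS medium.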
In experiment [6] the target is Cytochrome P450 2D6 (Homo sapiens) (UniProt P10635). Put plainly: Cytochrome P450 Family 2 Subfamily D Member 6 (CYP2D6) small molecule antagonists: luciferase reporter qHTS assay (AID 1671196). Further: nearly all actives have a fitted effect of over 50% in size. Further: potency means the concentration at half of the fitted maximal effect. On activity change, negative = inhibition: series mostly up to about 120 µM. In outline:
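Inhibition of CYP2D6 was gauged by loss of luminescence, since light produced tracks the luciferin generated from a proluciferin substrate. A 10 min room-temperature preincubation preceded 1 h NADPH-supported turnover.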
(In a reporter assay the amount or activity of a reporter protein is the signal.)

Experiment [7] has as its target Cytochrome P450 2C19 (Homo sapiens) (UniProt P33261). Kind of experiment: Cytochrome P450 Family 2 Subfamily C Member 19 (CYP2C19) small molecule antagonists: luciferase reporter qHTS assay (AID 1671197). Further: series mostly up to about 120 µM; nearly all actives have a fitted effect of over 65% in size. In a few lines: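 Quantitative high-throughput screen of the Tox21 library using CYP2C19 with proluciferin substrate. Reaction: NADPH regeneration, 37C, 1 h, after 10 min compound preincubation at room temperature. Readout: luminescence.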

For experiment [8], the target named is Cytochrome P450 2C9 (Homo sapiens) (UniProt P11712). Kind of experiment: Cytochrome P450 Family 2 Subfamily C Member 9 (CYP2C9) small molecule antagonists: luciferase reporter qHTS assay (AID 1671198). Further: series mostly up to about 120 µM; nearly all actives have a fitted effect of over 50% in size. In a few lines: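 P450-Glo proluciferin substrate with CYP2C9 enzyme; 10 min RT preincubation, then NADPH regeneration 1 h at 37C; luciferin detection reagent 20 min RT, luminescence in relative luminescence units.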

The target in experiment [9] is Cytochrome P450 1A2 (Homo sapiens) (UniProt P05177). Kind of experiment: Cytochrome P450 Family 1 Subfamily A Member 2 (CYP1A2) small molecule antagonists: luciferase reporter qHTS assay (AID 1671199). Further: nearly all actives have a fitted effect of over 50% in size. Further: potency means the concentration at half of the fitted maximal effect. On activity change, negative = inhibition: series mostly up to about 120 µM. In outline:
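Signal from luciferin formed by CYP1A2 from a proluciferin substrate is read as luminescence, expressed in relative luminescence units. Compounds sit with enzyme 10 min, NADPH-driven reaction runs 1 h, all at room temperature.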

Experiment [10] concerns the target Cytochrome P450 3A4 (Homo sapiens) (UniProt P08684). Put plainly: Cytochrome P450 Family 3 Subfamily A Member 4 (CYP3A4) small molecule antagonists: luciferase reporter qHTS assay (AID 1671201). In a few lines: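 Relative luminescence units after 20 min with luciferin detection reagent served as read-out. Beforehand, CYP3A4 turned over a proluciferin substrate for 1 h at room temperature with NADPH regeneration, following 10 min compound preincubation.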

Experiment [11] in a line: Caspase-3/7 induction in HepG2 cells by small molecules, qHTS assay (AID 1346978). Further: nearly all actives have a fitted effect of over 15% in size. In a few lines: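 Wild-type HepG2 cells, 2,000/well, settled 5 hr at 37 C and 5% CO2, then compound-treated for 17 hr; caspase-3/7 activity read by luminescent Caspase-Glo 3/7 after 30 min at room temperature.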
Experiment [12] addresses Voltage-gated inwardly rectifying potassium channel KCNH2 (Homo sapiens) (UniProt Q12809). Put plainly: Human Ether-a-go-go-Related Gene (hERG) channel small molecule antagonists: fluorescence cell-based qHTS assay (AID 1671200). In outline: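 Thallium served as the potassium surrogate; its influx into dye-loaded U2OS cells carrying the channel was measured by fluorescence over 2 min.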
A general note: The hERG channel carries a current that helps repolarise heart muscle cells.

Experiment [13] has as its target Nuclear receptor subfamily 1 group I member 2 (Rattus norvegicus) (UniProt Q9R1A7). Kind of experiment: Rat pregnane X receptor (rPXR) activation by small molecules, qHTS assay (AID 1346983). Further: nearly all actives have a fitted effect of over 20% in size. The note with it: rPXR luciferase reporter cells, One-Glo luminescence, 24 h; max activation: stronger effect = higher value. In outline: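 Cell-based rPXR activation assay: rPXR cells, 2,000 per well, rested 5hr at 37 C, then exposed to compounds in DMSO for 24 hr at 37 C. Luciferase activity read by One-Glo luminescence after 30 min at room temperature.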

The target in experiment [14] is Nuclear receptor subfamily 1 group I member 2 (Homo sapiens) (UniProt O75469). Put plainly: CYP3A4 induction through human pregnane X receptor (PXR) by small molecules, qHTS assay (AID 1346984). Further: nearly all actives have a fitted effect of over 40% in size. In a few lines: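 DPX-2 reporter cells; 24h cpd, 37C; Luciferin-IPA 3uM final x3h; One-Glo 30 min RT; lumi read.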
The target is the same in experiment [15]. Kind of experiment: Human pregnane X receptor (PXR) activation by small molecules, qHTS assay (AID 1346985). Further: nearly all actives have a fitted effect of over 40% in size. In outline:
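DPX-2 cells (HepG2 co-transfected with a PXR response element and a CYP3A4-promoter luciferase construct) were seeded at 2,000 per well, rested 5 hr at 37C, then exposed to DMSO-dissolved compounds for 24 hr. Activation was read as luciferase luminescence.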
On the % scale 0 is the no-effect control and ±100 the full control effect.

Sequence of Cytochrome P450 3A4 (Homo sapiens) (P08684 whole entry, looked up): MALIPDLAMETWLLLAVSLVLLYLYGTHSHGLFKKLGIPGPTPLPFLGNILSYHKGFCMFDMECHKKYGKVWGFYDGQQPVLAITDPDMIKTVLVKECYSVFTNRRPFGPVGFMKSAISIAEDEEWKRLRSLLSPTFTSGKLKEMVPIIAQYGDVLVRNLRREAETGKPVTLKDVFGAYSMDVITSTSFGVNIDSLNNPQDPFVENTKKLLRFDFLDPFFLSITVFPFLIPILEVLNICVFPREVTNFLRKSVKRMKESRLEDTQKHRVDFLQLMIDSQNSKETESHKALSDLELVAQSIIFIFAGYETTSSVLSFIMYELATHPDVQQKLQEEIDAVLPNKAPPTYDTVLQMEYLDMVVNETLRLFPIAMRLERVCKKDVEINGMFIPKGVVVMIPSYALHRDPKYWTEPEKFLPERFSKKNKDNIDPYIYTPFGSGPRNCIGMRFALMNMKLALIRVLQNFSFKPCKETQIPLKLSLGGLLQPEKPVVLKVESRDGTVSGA
Sequence of Cytochrome P450 2C9 (Homo sapiens) (P11712 whole entry, looked up): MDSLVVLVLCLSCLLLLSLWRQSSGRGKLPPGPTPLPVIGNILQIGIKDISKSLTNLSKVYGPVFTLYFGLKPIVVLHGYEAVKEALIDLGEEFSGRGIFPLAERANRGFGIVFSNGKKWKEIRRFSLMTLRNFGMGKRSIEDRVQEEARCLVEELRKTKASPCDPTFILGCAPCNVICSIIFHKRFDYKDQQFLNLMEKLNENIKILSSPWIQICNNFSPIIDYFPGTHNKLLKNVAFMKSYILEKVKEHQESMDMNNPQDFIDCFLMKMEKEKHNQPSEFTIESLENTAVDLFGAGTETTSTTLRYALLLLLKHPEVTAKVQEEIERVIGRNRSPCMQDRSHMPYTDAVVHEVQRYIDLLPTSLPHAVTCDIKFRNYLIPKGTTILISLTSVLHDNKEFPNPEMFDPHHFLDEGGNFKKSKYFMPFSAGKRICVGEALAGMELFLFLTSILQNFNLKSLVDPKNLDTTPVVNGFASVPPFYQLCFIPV
Sequence of Nuclear receptor subfamily 1 group I member 2 (Homo sapiens) (O75469 whole entry, looked up): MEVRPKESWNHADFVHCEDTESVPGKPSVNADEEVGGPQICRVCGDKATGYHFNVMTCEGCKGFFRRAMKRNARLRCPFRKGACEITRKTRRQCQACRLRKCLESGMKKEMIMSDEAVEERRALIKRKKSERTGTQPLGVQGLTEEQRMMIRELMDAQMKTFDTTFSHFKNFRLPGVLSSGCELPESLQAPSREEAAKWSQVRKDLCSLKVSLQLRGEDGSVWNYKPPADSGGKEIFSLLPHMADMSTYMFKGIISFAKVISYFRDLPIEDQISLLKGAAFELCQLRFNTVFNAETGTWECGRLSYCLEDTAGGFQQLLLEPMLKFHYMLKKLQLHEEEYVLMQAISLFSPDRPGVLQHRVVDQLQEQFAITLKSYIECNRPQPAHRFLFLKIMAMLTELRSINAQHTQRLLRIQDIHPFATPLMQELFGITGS
Sequence of Nuclear receptor subfamily 1 group I member 2 (Rattus norvegicus) (Q9R1A7 whole entry, looked up): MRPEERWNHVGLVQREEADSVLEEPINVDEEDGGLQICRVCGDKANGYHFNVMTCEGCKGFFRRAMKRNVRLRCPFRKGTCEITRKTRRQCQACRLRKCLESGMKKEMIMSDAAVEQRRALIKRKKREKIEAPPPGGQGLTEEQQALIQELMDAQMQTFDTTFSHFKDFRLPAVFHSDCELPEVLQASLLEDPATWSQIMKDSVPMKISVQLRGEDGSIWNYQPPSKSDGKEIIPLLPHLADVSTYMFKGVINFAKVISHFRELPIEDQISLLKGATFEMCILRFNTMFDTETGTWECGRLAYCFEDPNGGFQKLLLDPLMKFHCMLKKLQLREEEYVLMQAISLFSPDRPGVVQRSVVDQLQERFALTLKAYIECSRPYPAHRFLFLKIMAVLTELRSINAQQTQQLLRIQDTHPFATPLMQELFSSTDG
Sequence of Cytochrome P450 1A2 (Homo sapiens) (P05177 whole entry, looked up): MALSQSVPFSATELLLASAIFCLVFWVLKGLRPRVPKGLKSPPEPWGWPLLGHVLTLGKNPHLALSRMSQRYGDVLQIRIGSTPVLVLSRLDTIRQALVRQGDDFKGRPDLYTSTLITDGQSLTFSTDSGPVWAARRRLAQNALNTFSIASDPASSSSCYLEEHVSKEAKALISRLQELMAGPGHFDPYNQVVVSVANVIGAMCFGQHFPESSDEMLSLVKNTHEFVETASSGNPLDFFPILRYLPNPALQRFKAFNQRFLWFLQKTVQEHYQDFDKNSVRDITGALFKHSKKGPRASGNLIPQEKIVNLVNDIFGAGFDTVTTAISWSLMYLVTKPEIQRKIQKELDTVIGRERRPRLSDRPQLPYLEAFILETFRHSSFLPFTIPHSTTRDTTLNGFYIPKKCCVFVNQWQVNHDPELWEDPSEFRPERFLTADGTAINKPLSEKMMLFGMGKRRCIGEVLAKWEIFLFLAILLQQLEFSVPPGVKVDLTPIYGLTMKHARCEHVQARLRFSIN
Sequence of Cytochrome P450 2C19 (Homo sapiens) (P33261 whole entry, looked up): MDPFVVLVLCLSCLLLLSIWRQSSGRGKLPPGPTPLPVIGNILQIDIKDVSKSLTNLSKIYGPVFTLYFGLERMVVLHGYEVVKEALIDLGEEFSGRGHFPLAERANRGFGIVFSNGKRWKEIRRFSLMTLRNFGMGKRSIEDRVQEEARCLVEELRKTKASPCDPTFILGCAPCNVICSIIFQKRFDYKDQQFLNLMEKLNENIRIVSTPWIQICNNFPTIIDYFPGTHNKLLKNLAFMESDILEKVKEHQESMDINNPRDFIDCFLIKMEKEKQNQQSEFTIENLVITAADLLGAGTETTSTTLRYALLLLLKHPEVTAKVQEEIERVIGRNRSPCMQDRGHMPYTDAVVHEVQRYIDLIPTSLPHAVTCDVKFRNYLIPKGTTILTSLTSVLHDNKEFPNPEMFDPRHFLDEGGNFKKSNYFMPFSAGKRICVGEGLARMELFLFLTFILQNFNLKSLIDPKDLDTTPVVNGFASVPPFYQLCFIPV
Sequence of Cytochrome P450 2D6 (Homo sapiens) (P10635 whole entry, looked up): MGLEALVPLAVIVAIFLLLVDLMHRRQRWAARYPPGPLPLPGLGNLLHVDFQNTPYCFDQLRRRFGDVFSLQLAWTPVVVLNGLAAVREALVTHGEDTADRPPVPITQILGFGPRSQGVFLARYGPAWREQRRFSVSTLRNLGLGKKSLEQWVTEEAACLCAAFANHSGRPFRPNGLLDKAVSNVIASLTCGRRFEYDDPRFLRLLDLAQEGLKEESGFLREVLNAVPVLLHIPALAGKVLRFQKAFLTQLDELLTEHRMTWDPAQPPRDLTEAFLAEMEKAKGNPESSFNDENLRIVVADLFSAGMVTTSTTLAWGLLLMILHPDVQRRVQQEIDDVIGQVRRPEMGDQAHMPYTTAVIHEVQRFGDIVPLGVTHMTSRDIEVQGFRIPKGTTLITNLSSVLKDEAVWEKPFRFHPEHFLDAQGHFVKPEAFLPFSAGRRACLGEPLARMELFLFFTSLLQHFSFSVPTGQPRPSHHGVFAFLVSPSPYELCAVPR
Sequence of Voltage-gated inwardly rectifying potassium channel KCNH2 (Homo sapiens) (Q12809 whole entry, looked up): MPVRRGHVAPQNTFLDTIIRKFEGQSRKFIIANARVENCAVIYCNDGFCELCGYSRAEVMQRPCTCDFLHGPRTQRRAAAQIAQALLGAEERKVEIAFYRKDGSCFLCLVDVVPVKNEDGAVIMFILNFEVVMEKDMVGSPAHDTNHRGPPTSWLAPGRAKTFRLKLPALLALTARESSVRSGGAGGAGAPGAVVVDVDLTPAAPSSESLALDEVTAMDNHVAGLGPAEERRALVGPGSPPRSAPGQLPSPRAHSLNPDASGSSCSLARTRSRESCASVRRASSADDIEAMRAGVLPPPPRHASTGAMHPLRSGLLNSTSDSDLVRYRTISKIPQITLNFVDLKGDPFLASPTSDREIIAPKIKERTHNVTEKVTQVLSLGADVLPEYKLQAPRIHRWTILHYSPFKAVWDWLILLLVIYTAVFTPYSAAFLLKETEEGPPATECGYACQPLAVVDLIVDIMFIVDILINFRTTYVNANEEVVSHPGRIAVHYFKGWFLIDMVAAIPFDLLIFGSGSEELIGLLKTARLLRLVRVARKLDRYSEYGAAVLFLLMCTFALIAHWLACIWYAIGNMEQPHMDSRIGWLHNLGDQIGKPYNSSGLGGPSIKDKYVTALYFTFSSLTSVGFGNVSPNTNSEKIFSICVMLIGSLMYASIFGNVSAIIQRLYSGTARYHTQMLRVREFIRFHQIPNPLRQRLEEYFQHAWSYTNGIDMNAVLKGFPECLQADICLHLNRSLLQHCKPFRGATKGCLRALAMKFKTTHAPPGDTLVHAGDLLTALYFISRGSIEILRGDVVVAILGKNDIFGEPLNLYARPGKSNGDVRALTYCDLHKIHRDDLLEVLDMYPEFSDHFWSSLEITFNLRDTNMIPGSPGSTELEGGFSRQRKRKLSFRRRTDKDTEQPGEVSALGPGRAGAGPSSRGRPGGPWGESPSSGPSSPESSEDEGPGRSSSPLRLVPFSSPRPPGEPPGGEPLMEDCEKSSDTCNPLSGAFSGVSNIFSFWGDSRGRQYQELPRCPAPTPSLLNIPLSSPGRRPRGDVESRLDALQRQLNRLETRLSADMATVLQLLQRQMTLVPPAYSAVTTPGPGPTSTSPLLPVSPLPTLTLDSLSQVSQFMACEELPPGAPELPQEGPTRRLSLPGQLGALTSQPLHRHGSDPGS

With `CN(C)CCN(C)CCN(C)C`, the Potency result in experiment [1], in experiment [2], in experiment [4], in [6], in [7] and in experiment [8] was “inactive” in each case. Besides, the Potency result in [9] and in [10] was “inactive” each time. Moreover, the outcome in [3] was inactive. The Potency in experiment [5] is 29.6 µM (active).
`CCCOC(=O)CC`: the Potency result in experiment [1], in [2], in experiment [4], in experiment [5], in [6] and in [7] was “inactive” in each case. Further, the Potency result in experiment [10] was “inactive”. Moreover, the call in [3] was inactive. The Potency in experiment [9] is 35.5 µM (active).
Regarding `NC(=O)Cc1cccc2ccccc12`, the Potency entry in experiment [1], in [2], in experiment [5], in experiment [6], in experiment [7] and in [8] was “inactive” each time. In addition, the Potency entry in experiment [12] and in experiment [10] was “inactive” in each case. Also, the outcome in experiment [11] and in [3] was inactive.
Take `CCOc1ccc2nc(S(N)(=O)=O)sc2c1`: the Potency entry in experiment [1], in experiment [2], in [4], in experiment [6], in experiment [7] and in experiment [12] was “inactive” in each case. Also, the Potency entry in experiment [10] was “inactive”. For the same molecule, the outcome in experiment [11] was inactive. For the same molecule, the Potency in [9] was 4.07 µM (active).
As for `C[C@@H]1CCC[C@H](C)N1`, the Potency entry in experiment [1], in [2], in experiment [4], in experiment [5], in experiment [14] and in experiment [15] was “inactive” throughout. Also, the Potency result in [6], in experiment [7], in experiment [8], in [9], in [12] and in [10] was “inactive” in each case. In addition, the molecule was classed as inactive in experiment [3]. Further, the max activation in experiment [13] was -0.283%.
Consider `NO`, for which the Potency result in experiment [1], in experiment [2] and in experiment [12] was “inactive” throughout. Besides, the result in [11] and in [3] was inactive.
In the case of `COc1ccc2cc1Oc1cc3c(cc1OC)CC[N+](C)(C)[C@H]3Cc1ccc(cc1)Oc1c(OC)c(OC)cc3c1[C@@H](C2)[N+](C)(C)CC3`, the Potency result in experiment [1], in [2], in experiment [4], in experiment [5], in [14] and in experiment [15] was “inactive” in each case. The Potency result in [6], in [7], in experiment [8], in [9], in experiment [12] and in [10] was “inactive” each time. In experiment [3], the molecule was classed as inactive. Also, the max activation in experiment [13] was 0.186%.
As for `C=CCCCCCCCCC(=O)OCC`, the Potency entry in experiment [1], in [2], in experiment [7], in experiment [8], in experiment [12] and in experiment [10] was “inactive” each time. The molecule was called inactive in [11] and in experiment [3].
`O=[N+]([O-])c1ccc(/C=N\O)o1`: the Potency result in experiment [1], in [4], in experiment [14], in experiment [15], in experiment [6] and in experiment [7] was “inactive” throughout. For the same molecule, the Potency result in experiment [8], in [12] and in experiment [10] was “inactive” each time. The result in [11] and in experiment [3] was inactive. The max activation in [13] was -2.63%. The Potency in [9] was 27.5 µM (active).
Consider `C[N+]1(CC2COC(c3ccccc3)(c3ccccc3)O2)CCCCC1` (configuration not stated), for which the activity change, negative = cytotoxicity is -0.185% [at 19 µM] in experiment [1] and 2.24% [at 19 µM] in experiment [2]. Further, in [11], the caspase activation is -0.482% [at 19 µM]. In [3], the caspase-3/7 activation was -0.436% [at 19 µM]. Also, the activation in experiment [5] is 5.26% [at 19 µM]. In [6], the Potency was 1.69 µM (active). For the same molecule, the Potency result in experiment [7] and in experiment [9] was “inactive” in each case. Also, the activity change, negative = inhibition in [12] was -15.6% [at 15.8 µM]; in experiment [10], -9.22% [at 23.6 µM].

The record behind these values is PubChem BioAssay (Tox21).
